Our source for the sensor-assay potency score (higher = more potent) values is the OligoGym collection.
Also: reference of the scale not given here.

The first test addresses ZNF135. Put plainly: pooled miR-30 sensor sort-seq; sequence = guide strand. Conditions: shRNA.
TCAAACGTCACTTGCTCCGGGT: the sensor-assay potency score (higher = more potent) was -0.579.
In turn, TAACATAGCACTAATGGGCGTT had a sensor-assay potency score (higher = more potent) of 0.0821.
Same read-out and setting: in the case of TTAGAACTGACAGTTTGACTTT it was -0.0207.
ATGAATATCAGAGTCAACCTGC registered a sensor-assay potency score (higher = more potent) of 0.469.
Still for that read-out and setting: the value for TCTCATTTCTGGAACACTCTGC was 0.253.

Another test addresses ZNF146. Described as above. Conditions: shRNA.
TTCCACAAACATTGCATTCGTA displayed a sensor-assay potency score (higher = more potent) of 0.428.
Same read-out and setting: in the case of TTAAAGTTAACCTCATTCGTGG it was 0.427; in that of TCCACAAACATTGCATTCGTAA, -1.11.
Same read-out and setting: in the case of TTTTATGAGGTACTTCTTCTGG it was -0.457; in that of TTGGATTTGCCACTGAAGGTTT, -0.469.
On the same count and under the same terms, the value for TTACATTCGAAAAGCTTCTCGC was -0.0579; that for TTTATCACCTGAATGAATCCTC was 0.519.
As for ATGTTTAATGACATACTGCTTT, the sensor-assay potency score (higher = more potent) is -0.84.
Regarding TTAACCTCATTCGTGGTGCTTT, the sensor-assay potency score (higher = more potent) was -0.543.
Still for that read-out and setting: in the case of TTTATGAGGTACTTCTTCTGGC it was 0.438.
Still for that read-out and setting: the value for TTGAGAACTGAGAGAAAGCTTT was -0.35; that for TTTCTAATGAAAGCTTTCCCAC was -1.05.

The next test has as its target ZNF160. Described as above. Conditions: shRNA.
For the sequence TTCTGTACTGCTCTTCTCTTTT, the sensor-assay potency score (higher = more potent) was -0.536.
For the sequence TTACCTATTACTCTCCTCCCAC, the sensor-assay potency score (higher = more potent) is -0.496.
The same measure, in the same setting: the value for TGAATTTTGAGTGAAAACCTTG was -0.306; that for TAAACAACAGGTATTGCTCTTT was 0.3; that for TTGATCTCTTTTACCTTCTTTC was -0.844.
Still for that read-out and setting: in the case of TTTCTTGCTATTTTCACACAGC it was -0.0844.
On the same count and under the same terms, in the case of TCTATGTCTCTTCTGTCGCGTT it was -0.213.
With TAGGCTTGAACGAACACTGAAG, the sensor-assay potency score (higher = more potent) is -0.806.
The same measure, in the same setting: the value for TTCTATGTCTCTTCTGTCGCGT was 0.15.
Still for that read-out and setting: in the case of TATGTTTACATGATGTCTCTTG it was 0.273.
The same measure, in the same setting: in the case of TTTTGAGTGAAGCTCTTGCCAC it was -0.929.
In turn, TGTCTTTCCAACACCACTGTGT came in with a sensor-assay potency score (higher = more potent) of 0.215.

In another test the target is ZNF169. The test is described as above. Conditions: shRNA.
For the sequence ATATTGTCTGAGGAGCTGCGAG, the sensor-assay potency score (higher = more potent) is -1.34.
The same measure, in the same setting: in the case of TAAGGTGTGACTTCTGGCCAAG it was -0.969.
Same read-out and setting: in the case of TAGAGCATCTTGGAGCTTCTAG it was -0.619.
Still for that read-out and setting: in the case of TAGCGCATATTGTCTGAGGAGC it was -1.15; in that of TTCGTCGCCTTGCTCCAGCTGT, -0.551.
TTTTTCACTAGAGCATCTTGGA: the sensor-assay potency score (higher = more potent) came out at 0.14.
On to TAGAAGGAGGGCTATCTTCTGG, for which the sensor-assay potency score (higher = more potent) is -0.694.
Same read-out and setting: the value for TTTCTTAATGAGCTGTCGGGGC was -0.62; that for TTTCACTAGAGCATCTTGGAGC was -0.176.
Regarding TATTGTCTGAGGAGCTGCGAGC, the sensor-assay potency score (higher = more potent) is -1.19.
On the same count and under the same terms, in the case of TTCAACATTGTGTCTGACCCCC it was 0.288.
